Results as given in the supplement of paper PMC10981050.
Values joined by “and” are separate entries in the source; they are usually repeats but may differ in a detail not shown here. Equal values may be shown once. Where a name gives a salt, the structure may show the parent alone.

Key:
Test in all cases: cell viability relative to vehicle control; higher = less cytotoxic
Details in all cases: 10 µM
[1] = tested on: K562
How it was run: (§1)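 Each screen used CRISPR-edited mutant and wild-type clones from four leukaemia lines. Compounds were acoustically dispensed at a single 10 µM dose, and CellTiter-Glo luminescence was read after 48 h with the supernatant first removed. Viability was analysed in Genedata Screener and given as percent of the on-plate vehicle control.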

[2] = tested on: MARIMO
How it was run: as §1

[3] = tested on: MOLM14
How it was run: as §1

[4] = tested on: OCI-AML2
How it was run: as §1

| SMILES | cell viability ([1]; SRSF2 genotype: SRSF2 P95H/wt) | cell viability ([1]; SRSF2 genotype: SRSF2 wt/wt) | cell viability ([2]; SRSF2 genotype: SRSF2 P95H/wt) | cell viability ([2]; SRSF2 genotype: SRSF2 wt/wt) | cell viability ([3]; SRSF2 genotype: SRSF2 P95H/wt) | cell viability ([3]; SRSF2 genotype: SRSF2 wt/wt) | cell viability ([4]; SRSF2 genotype: P95H/wt) | cell viability ([4]; SRSF2 genotype: wt/wt) |
| --- | --- | --- | --- | --- | --- | --- | --- | --- |
| C[C@H](N=C(NC#N)Nc1cccc2ncccc12)c1ccccc1 | 99.3% and 100% | 97% | 104% | 107% | 97.6% | 98.4% | 108% | 112% |
| O=P(O)(O)C(O)(Cc1cccnc1)P(=O)(O)O [Risedronate sodium] | 95.3% and 102% | 91.4% | 88.9% | 102% | 91.8% | 101% | 93.7% | 98.3% |
| O=C(O)C(=O)O [Oxalic acid] | 99% and 94.9% | 90% | 95.8% | 94.5% | 95.2% | 94.3% | 99.2% | 99.6% |
| Oc1nc(-c2ccc(C(F)(F)F)cc2)nc2c1CSCC2 | 105% and 99.2% | 105% | 104% | 105% | 94% | 95.5% | 94.6% | 96.7% |
| COc1ccccc1OCC(O)COC(N)=O (stereo not given) [Methocarbamol (Robaxin)] | 99.3% and 104% | 107% | 94.9% | 106% | 109% | 104% | 98.4% | 106% |
| CCOC(=O)Nc1cc(-c2ccc(C)c(NS(C)(=O)=O)c2)nn2c(C)nnc12 [Bromosporine] | 33.4% and 42% | 49.7% | 9.42% | 13.9% | 3.2% | 1.48% | 1.03% | 4.94% |
| Cc1cnc(-c2ccccc2C(C)C)nc1NCc1ccc(-n2ccnn2)cc1 | 76.7% and 83.9% | 74.5% | 91.1% | 89.7% | 94% | 88.5% | 93.2% | 90.2% |
| NC(N)=Nc1nc(CSCC/C(N)=N/S(N)(=O)=O)cs1 [Famotidine (Pepcid)] | 105% and 106% | 109% | 111% | 106% | 103% | 107% | 107% | 107% |
| CN(C)CCCn1cc(C2=C(c3c[nH]c4ccccc34)C(=O)NC2=O)c2ccccc21 | 91.2% and 78.4% | 98.8% | 82.9% | 92% | 36.4% | 32.5% | 34% | 67.1% |
| O=C(O)CCc1ccc(O)cc1O [Hydroumbellic acid] | 96% and 92.8% | 90.8% | 95.6% | 104% | 100% | 100% | 93.3% | 106% |
| CNc1nc(-c2ccc3c(N)n[nH]c3c2)cc(N2C[C@@H](C(=O)NC3CCCCC3)CC[C@H]2C)n1 | 78.3% and 74.9% | 73.5% | 72.1% | 72.8% | 42.3% | 39.5% | 47.6% | 40.7% |
| COc1cc(C)c(/C=C/C(C)=C/C=C/C(C)=C/C(=O)O)c(C)c1C [Acitretin] | 87% and 91.6% | 90% | 79.1% | 88.1% | 87.4% | 89.2% | 32.6% | 52% |
| CN(C)CC(c1ccc(O)cc1)C1(O)CCCCC1 (stereo not given) [Desvenlafaxine] | 96.7% and 97.5% | 101% | 102% | 102% | 98.1% | 100% | 100% | 99.3% |
| COC1CCN(C(=O)c2cc(Cc3n[nH]c(=O)c4ccccc34)ccc2F)CC1 | 78.6% and 83.8% | 86% | 81.5% | 97.1% | 57.9% | 34.7% | 51.2% | 62.1% |
| O=C(NC1(c2ccccc2)CC1)c1c(CN2CCC(N3CCCCC3)CC2)c(-c2cccc(C(F)(F)F)c2)nc2cc(Br)ccc12 | 8.23% and 19.8% | 11.8% | 66.8% | 58.4% | 64.9% | 71.4% | 1.08% | 24.1% |
| O=c1c(N=Nc2nccs2)c(-c2ccccc2)[nH]n1-c1nc(-c2ccccc2)cs1 | 88.4% and 89.2% | 88.4% | 94.2% | 106% | 92.9% | 95.9% | 103% | 105% |
| CCn1c(-c2nonc2N)nc2c(C#CC(C)(C)O)ncc(OC[C@H]3CCCNC3)c21 | 87.1% and 95.7% | 79.5% | 73% | 72.3% | 59.2% | 47.1% | 53.9% | 57.1% |
| CC(=O)Oc1ccc(C(=C2CCCCC2)c2ccc(OC(C)=O)cc2)cc1 [Cyclofenil] | 98% and 94.2% | 98.5% | 96.8% | 95.8% | 94.3% | 102% | 96.8% | 96.9% |
| Cn1nccc1Nc1nccc(-c2cc3c(s2)C(C)(C)N(CCN2CCOCC2)C3=O)n1 | 77.8% and 81.6% | 76.5% | 39.5% | 40.1% | 42.6% | 37% | 38.6% | 43.2% |
| NCCOc1cc(C(=O)Nc2cc(OCCN)c3ccccc3n2)nc(C(=O)Nc2cc(OCCN)c3ccccc3n2)c1 [Pyridostatin Trifluoroacetate Salt] | 87.7% and 94.2% | 72.6% | 83.8% | 84.5% | 57.4% | 33.6% | 6.12% | 17.8% |

| SMILES | cell viability ([1]; SRSF2 genotype: SRSF2 P95H/wt) | cell viability ([1]; SRSF2 genotype: SRSF2 wt/wt) | cell viability ([2]; SRSF2 genotype: SRSF2 P95H/wt) | cell viability ([2]; SRSF2 genotype: SRSF2 wt/wt) | cell viability ([3]; SRSF2 genotype: SRSF2 P95H/wt) | cell viability ([3]; SRSF2 genotype: SRSF2 wt/wt) | cell viability ([4]; SRSF2 genotype: P95H/wt) | cell viability ([4]; SRSF2 genotype: wt/wt) |
| --- | --- | --- | --- | --- | --- | --- | --- | --- |
| Nc1ncnc2c1ncn2[C@@H]1O[C@H](COP(=O)(O)O)[C@@H](O)[C@H]1O [5'-Adenylic acid] | 99.5% and 92.5% | 90.4% | 84% | 87.2% | 87.1% | 89.3% | 99.6% | 93.9% |
| CC(C)=C[C@H]1C[C@](C)(O)[C@@H]2[C@H]3CC[C@@H]4[C@@]5(C)CC[C@H](O[C@@H]6OC[C@H](O)[C@H](O[C@@H]7O[C@H](CO)[C@@H](O)[C@H](O)[C@H]7O[C@@H]7OC[C@@H](O)[C@H](O)[C@H]7O)[C@H]6O[C@@H]6O[C@@H](C)[C@H](O)[C@@H](O)[C@H]6O)C(C)(C)[C@@H]5CC[C@@]4(C)[C@@]34CO[C@@]2(C4)O1 [Jujuboside B] | 117% and 106% | 102% | 108% | 113% | 107% | 106% | 97.2% | 108% |
| CCCCOc1cc(C(=O)NCCN(CC)CC)c2ccccc2n1 [Dibucaine (Cinchocaine) HCl] | 94.5% and 84% | 85.3% | 81.8% | 91.5% | 86.2% | 91.7% | 93.2% | 86.1% |
| Cn1c(-c2ccccc2C(F)(F)F)nnc1C12CCC(c3noc(C4CC(F)(F)C4)n3)(CC1)CC2 | 87.3% and 92.5% | 84.7% | 88% | 99.8% | 79.8% | 87.7% | 99% | 94.8% |
| NC(=O)c1cccc(-c2cccc(OC(=O)NC3CCCCC3)c2)c1 | 95.8% and 91.2% | 96.1% | 95% | 92.4% | 99.5% | 99% | 88.6% | 96.4% |
| NC(=O)c1cccc2[nH]c(-c3ccc(C4CCCN4)cc3F)nc12 (stereo not given) | 94.1% and 89.6% | 80.1% | 72.9% | 80.5% | 47.7% | 33% | 47.9% | 54.3% |
| Cc1[nH]nc2ccc(-c3cncc(OC[C@@H](N)Cc4ccccc4)c3)cc12 | 31.9% and 28.5% | 26.3% | 7.82% | 5.76% | 0.2% | 0.05% | 0.26% | 6.55% |
| CCCCCCCCCCCCCCCCCCCCCCCCCCCCO [1-Octacosanol] | 107% and 110% | 98.7% | 109% | 106% | 100% | 106% | 96.2% | 108% |
| C/C=C/C=C/C(=O)O [Sorbic acid] | 92.4% and 92.8% | 92.6% | 90.7% | 99.1% | 99.3% | 101% | 106% | 106% |
| O=C1C2=C(CCN(Cc3ccccc3)C2)N2CCN=C2N1Cc1ccc(C(F)(F)F)cc1 | 39% and 40.3% | 34% | 43% | 36.9% | 31.1% | 34.1% | 22.3% | 22.3% |
| C=CCc1cc(OC)c(O)c(C(=O)NCCO)c1 [Alibendol] | 100% and 103% | 103% | 98.2% | 104% | 98.2% | 102% | 100% | 112% |
| Cc1ncc(-c2ccnc(Nc3ccc(S(C)(=O)=O)cc3)n2)n1C(C)C | 45.1% and 45.5% | 32.4% | 10.9% | 5.22% | 1.23% | 0.38% | 0.94% | 15.2% |
| CC1(C)CCC2(C(=O)O)C(O)CC3(C)C(=CCC4C5(C)CC(O)C(O)C(C)(CO)C5CCC43C)C2C1 (stereo not given) [Polygalacic acid] | 103% and 102% | 103% | 101% | 98.5% | 109% | 100% | 104% | 94.9% |
| COc1cc2c(cc1OC)-c1cc3ccc(OC)c(OC)c3c[n+]1CC2 [Palmatine] | 80.5% and 88.6% | 90.2% | 92.6% | 92% | 93.5% | 90.9% | 88.8% | 78.7% |
| NC1=N[C@@](c2cccc(-c3cncnc3)c2)(c2ccnc(C(F)F)c2)c2cccc(F)c21 | 76.9% and 74.8% | 81.4% | 80.1% | 95.2% | 85.7% | 84.1% | 71.1% | 71.3% |
| c1ccc2c(c1)CCCC2C1=NCCN1 (stereo not given) [Tetrahydrozoline HCl] | 101% and 92.1% | 92.9% | 92.1% | 97.2% | 79.5% | 90.7% | 87.8% | 93.8% |
| CN(C)CCC[C@@]1(c2ccc(F)cc2)OCc2cc(C#N)ccc21 [Escitalopram Oxalate] | 87.5% and 88.8% | 92.8% | 85.4% | 91.1% | 89.4% | 93.7% | 89.2% | 88.4% |
| CCCCCCCCCC(=O)OCC(COC(=O)CCCCCCCCC)OC(=O)CCCCCCCCC [Glyceryl tridecanoate] | 105% and 101% | 100% | 106% | 114% | 100% | 104% | 97.2% | 98.6% |
| CCOC(=O)[C@H](CCc1ccccc1)N[C@@H](C)C(=O)N(CC(=O)O)C1Cc2ccccc2C1 [Delapril Hydrochloride] | 100% and 97.5% | 95.8% | 91% | 100% | 86.3% | 90.7% | 94% | 91.6% |
| O=C(Nc1ncc([N+](=O)[O-])s1)c1ccccc1O [Tizoxanide] | 82% and 82.9% | 88.8% | 90.3% | 94.2% | 96.9% | 100% | 91.2% | 96.1% |
